Where “and” joins values, the source holds several entries; their conditions need not be identical. Equal entries are not always repeated. Screen size: about 5,500 compounds; about 2,000 (36%) were called active. Inconclusive results (about 18%) are left out. No stated cut-off is given here; in the data, active means normalized growth mostly below about 0.91 (no sharp cut-off); inconclusive means no clear call, values can overlap the other calls; inactive means mostly above about 0.92. This is one part of the list.
Assay: chemical genetic growth profiling, strain panel (AID 1159580);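 further: tested at 20 µM; growth read once vehicle control cultures reached saturation at 30 °C; 1 = growth at the plate median or of vehicle wells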
Conditions: S. cerevisiae deletion strains, growth OD

Measured: normalized growth

C#C[C@]1(OC(C)=O)CCC2C3CCC4=CC(=O)CC[C@@H]4C3CC[C@@]21C (some centres not stated)
inactive: locus YAL013W, strain DEP1, stronger effect = lower value 0.97 | locus YAL021C, strain ccr4, stronger effect = lower value 0.988 | locus YAL026C, strain drs2, stronger effect = lower value 0.984 | locus YAL030W, strain snc1, stronger effect = lower value 0.986 | locus YBL061C, strain skt5, stronger effect = lower value 0.981 | locus YBR009C, strain hhf1, stronger effect = lower value 0.991 | locus YBR021W, strain FUR4, stronger effect = lower value 0.98 | locus YBR023C, strain chs3, stronger effect = lower value 0.976 | locus YBR171W, strain sec66, stronger effect = lower value 0.974 | locus YBR229C, strain ROT2, stronger effect = lower value 0.953 | locus YBR231C, strain swc5, stronger effect = lower value 1.01 | locus YBR279W, strain paf1, stronger effect = lower value 0.977 | locus YCL011C, strain gbp2, stronger effect = lower value 0.985 | locus YCL016C, strain dcc1, stronger effect = lower value 0.974 | locus YCL029C, strain bik1, stronger effect = lower value 0.96 | locus YCL069W, strain vba3, stronger effect = lower value 0.973 | locus YCR088W, strain abp1, stronger effect = lower value 0.99 | locus YDL005C, strain med2, stronger effect = lower value 0.971 | locus YDL035C, strain GPR1, stronger effect = lower value 0.972 | locus YDL040C, strain nat1, stronger effect = lower value 0.985 | locus YDL074C, strain BRE1, stronger effect = lower value 0.965 | locus YDL101C, strain DUN1, stronger effect = lower value 0.97 | locus YDL134C, strain PPH21, stronger effect = lower value 0.948 | locus YDL185W, strain tfp1, stronger effect = lower value 0.976 | locus YDL192W, strain arf1, stronger effect = lower value 0.961 | locus YDR001C, strain nth1, stronger effect = lower value 0.999 | locus YDR069C, strain doa4, stronger effect = lower value 0.969 | locus YDR101C, strain arx1, stronger effect = lower value 0.977 | locus YDR137W, strain rgp1, stronger effect = lower value 0.982 | locus YDR159W, strain sac3, stronger effect = lower value 0.936 | locus YDR162C, strain NBP2, stronger effect = lower value 0.961 | locus YDR195W, strain ref2 0.978 | locus YDR297W, strain sur2, stronger effect = lower value 0.994 | locus YDR318W, strain mcm21, stronger effect = lower value 0.941 | locus YDR334W, strain swr1, stronger effect = lower value 1.02 | locus YDR335W, strain msn5, stronger effect = lower value 0.978 | locus YDR388W, stronger effect = lower value 0.966 | locus YDR392W, strain spt3, stronger effect = lower value 0.828 | locus YDR502C, strain sam2, stronger effect = lower value 0.949 | locus YEL003W, strain gim4, stronger effect = lower value 1.01 | locus YEL037C, strain rad23, stronger effect = lower value 1 | locus YEL061C, strain CIN8 (second series), stronger effect = lower value 0.991 | locus YEL061C, strain CIN8, stronger effect = lower value 0.978 | locus YER015W, strain faa2, stronger effect = lower value 0.995 | locus YER016W, strain bim1, stronger effect = lower value 0.988 | locus YER110C, stronger effect = lower value 0.97 | locus YER111C, strain swi4, stronger effect = lower value 0.985 | locus YER155C, strain BEM2 (second series), stronger effect = lower value 0.975 | locus YER155C, strain BEM2, stronger effect = lower value 0.971 | locus YER167W, strain BCK2, stronger effect = lower value 0.974 | locus YFR010W, strain ubp6, stronger effect = lower value 1 | locus YGL078C, strain dbp3, stronger effect = lower value 0.989 | locus YGL086W, strain mad1, stronger effect = lower value 0.957 | locus YGL167C, strain pmr1, stronger effect = lower value 0.993 | locus YGL173C, strain kem1, stronger effect = lower value 0.989 | locus YGL227W, strain vid30, stronger effect = lower value 0.975 | locus YGL240W, strain doc1, stronger effect = lower value 1 | locus YGL248W, strain PDE1, stronger effect = lower value 0.967 | locus YGL253W, strain hxk2, stronger effect = lower value 1.01 | locus YGR135W, strain pre9, stronger effect = lower value 0.925 | locus YGR252W, strain gcn5, stronger effect = lower value 1.07 | locus YHR013C, strain ard1, stronger effect = lower value 0.955 | locus YHR027C, strain rpn1, stronger effect = lower value 1.01 | locus YHR030C, strain SLT2, stronger effect = lower value 0.975 and 0.933 | locus YHR079C, strain IRE1 (second series), stronger effect = lower value 0.969 | locus YHR079C, strain IRE1, stronger effect = lower value 0.92 | locus YHR094C, strain hxt1, stronger effect = lower value 0.981 | locus YHR129C, strain ARP1, stronger effect = lower value 0.974 | locus YHR142W, strain chs7, stronger effect = lower value 1 | locus YHR200W, strain rpn10, stronger effect = lower value 0.963 | locus YIL066C, strain RNR3, stronger effect = lower value 0.965 | locus YIL073C, strain SPO22, stronger effect = lower value 0.926 | locus YIL125W, strain kgd1, stronger effect = lower value 0.971 | locus YIR030C, strain dcg1, stronger effect = lower value 0.961 | locus YJL092W, strain hpr5, stronger effect = lower value 1 | locus YJL095W, strain BCK1 (second series), stronger effect = lower value 0.984 | locus YJL095W, strain BCK1, stronger effect = lower value 0.926 and 0.95 | locus YJL115W, strain asf1, stronger effect = lower value 0.982 | locus YJL129C, strain trk1, stronger effect = lower value 0.975 | locus YJL134W, strain LCB3, stronger effect = lower value 0.973 | locus YJL154C, strain vps35, stronger effect = lower value 0.985 | locus YJL164C, strain tpk1, stronger effect = lower value 0.99 | locus YJL166W, strain qcr8, stronger effect = lower value 0.995 | locus YJL168C, strain set2, stronger effect = lower value 0.97 | locus YJL187C, strain SWE1 (second series), stronger effect = lower value 0.961 | locus YJR043C, strain POL32, stronger effect = lower value 1.03 | locus YJR066W, strain TOR1, stronger effect = lower value 0.903
